# Test results as given in PubChem BioAssay (EPA / NIEHS).
# “And” between values parts separate entries of the source, which are not always exact repeats. Identical values can stand only once. Inconclusive results are not listed. The source made the active and inactive calls. Rule for the calls: active = hit-call score of the fitted dose curve at least 0.9, where 1 is the maximum; inconclusive = response in the unintended direction; inactive = score below 0.9.
# Tests used:
# [1] = system: Sodium/Iodide Symporter (NIS), SLC5A5 (gene 6528); assay: CPHEA_Stoker_NIS_Inhibition_RAIU: CPHEA's Radioactive Iodide Uptake (RAIU) Assay for Sodium/Iodide Symporter (NIS) Inhibition, Stoker and Laws Labs (AID 2283841)
# In short: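 Test chemicals, six concentrations from 0.001 to 100uM in 0.5% DMSO, were co-incubated with carrier-free 125I (final 329pM) on hNIS-HEK293T-EPA monolayers in pH 7.4 HEPES-buffered HBSS. Plates stood 2 hours at room temperature, then were washed cold and counted.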
# [2] = CPHEA_Stoker_NIS_Cytotoxicity: Cytotoxicity Assessment for CPHEA's Radioactive Iodide Uptake (RAIU) Assay for Sodium/Iodide Symporter (NIS) Inhibition, Stoker and Laws Labs (AID 2283897);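 for AC50: active means loss of ATP signal versus DMSO meaning cytotoxicity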
# In short: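 Viability in hNIS-HEK293T-EPA cells is scored as a drop in luciferase-detected ATP following 2-hour room-temperature exposure (0.001–100uM; triplicate wells, three cell passages), with DMSO as negative control.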
# [3] = ATG_XTT_Cytotoxicity_XSP2: Cytotoxicity Assessment in the Attagene TRANS-FACTORIAL Multi-Species (XSP2) HepG2 Assay (AID 2283837)
# In short: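 XTT-based cell number read-out in human HepG2 liver cells carrying transfected reporter units, measured 24 h after chemical dosing. Activity is signal loss versus DMSO baseline.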
# [4] = target: human Thyroid hormone Receptor alpha (TRa), THRA (gene 7067) (UniProt P10827); assay: ATG_hTRa_XSP2: Attagene TRANS-FACTORIAL Multi-Species (XSP2) HepG2 Assay for human Thyroid hormone Receptor alpha (TRa) (AID 2283838)
# human Thyroid hormone Receptor alpha (TRa), THRA (gene 7067), sequence (P10827 whole entry, looked up, the tested form may be a part): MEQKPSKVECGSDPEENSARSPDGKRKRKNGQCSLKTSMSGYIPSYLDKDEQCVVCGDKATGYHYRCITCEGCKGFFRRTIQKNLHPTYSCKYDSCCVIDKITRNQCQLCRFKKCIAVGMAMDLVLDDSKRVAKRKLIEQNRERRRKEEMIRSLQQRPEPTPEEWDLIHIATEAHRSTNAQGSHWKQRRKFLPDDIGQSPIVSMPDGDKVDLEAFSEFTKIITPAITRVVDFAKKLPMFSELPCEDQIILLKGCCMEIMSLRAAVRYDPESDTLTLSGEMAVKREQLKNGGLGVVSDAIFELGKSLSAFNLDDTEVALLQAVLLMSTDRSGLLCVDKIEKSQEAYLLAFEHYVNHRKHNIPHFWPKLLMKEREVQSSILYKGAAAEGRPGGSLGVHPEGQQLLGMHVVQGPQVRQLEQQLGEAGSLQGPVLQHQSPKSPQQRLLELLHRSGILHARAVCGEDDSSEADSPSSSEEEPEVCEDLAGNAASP
# In short: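 Reporter transcripts were read by RT-PCR with fluorescent primer extension, HpaI digestion and capillary electrophoresis. These came from HepG2 cells carrying multiplexed TRa-Gal4 TRANS constructs, harvested 24 hours after dosing. The medium also held 6-alpha-fluorotestosterone (3 nM) and norgestrel (1.5 nM), and increases were fitted against DMSO.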
# [5] = target: frog Thyroid hormone Receptor alpha (TRa), thra-a (gene 397942) (UniProt P15204); assay: ATG_frTRa_XSP2: Attagene TRANS-FACTORIAL Multi-Species (XSP2) HepG2 Assay for frog Thyroid hormone Receptor alpha (TRa) (AID 2283839);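 for AC50: AC50 reflects induction of frog TRa-driven reporter mRNA above DMSO baseline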
# frog Thyroid hormone Receptor alpha (TRa), thra-a (gene 397942), sequence (P15204 whole entry, looked up, the tested form may be a part): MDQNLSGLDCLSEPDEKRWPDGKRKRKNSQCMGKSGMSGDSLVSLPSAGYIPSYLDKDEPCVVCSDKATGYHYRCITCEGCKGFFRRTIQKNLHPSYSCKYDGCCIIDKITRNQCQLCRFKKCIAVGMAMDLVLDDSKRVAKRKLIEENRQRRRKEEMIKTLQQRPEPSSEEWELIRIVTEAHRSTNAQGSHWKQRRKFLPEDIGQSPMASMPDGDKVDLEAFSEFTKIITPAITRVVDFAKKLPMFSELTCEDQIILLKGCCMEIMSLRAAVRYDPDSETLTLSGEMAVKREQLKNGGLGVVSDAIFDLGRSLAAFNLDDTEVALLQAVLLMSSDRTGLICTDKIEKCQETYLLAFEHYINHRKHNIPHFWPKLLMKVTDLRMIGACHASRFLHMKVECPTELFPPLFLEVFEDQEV
# In short: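 HepG2 transiently transfected with multiplexed GAL4-UAS reporters driven by frog TRa-Gal4 chimeras; 24 h chemical exposure. Reporter mRNA quantified by RT-PCR, FAM labelling, HpaI digestion and capillary electrophoresis; gain of signal versus DMSO.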
# [6] = target: human Thyroid hormone Receptor beta (TRb), THRB (gene 7068) (UniProt P10828); assay: ATG_hTRb_XSP2: Attagene TRANS-FACTORIAL Multi-Species (XSP2) HepG2 Assay for human Thyroid hormone Receptor beta (TRb) (AID 2283840);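 note: actives raise reporter mRNA so potency reflects agonist-like gain of signal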
# human Thyroid hormone Receptor beta (TRb), THRB (gene 7068), sequence (P10828 whole entry, looked up, the tested form may be a part): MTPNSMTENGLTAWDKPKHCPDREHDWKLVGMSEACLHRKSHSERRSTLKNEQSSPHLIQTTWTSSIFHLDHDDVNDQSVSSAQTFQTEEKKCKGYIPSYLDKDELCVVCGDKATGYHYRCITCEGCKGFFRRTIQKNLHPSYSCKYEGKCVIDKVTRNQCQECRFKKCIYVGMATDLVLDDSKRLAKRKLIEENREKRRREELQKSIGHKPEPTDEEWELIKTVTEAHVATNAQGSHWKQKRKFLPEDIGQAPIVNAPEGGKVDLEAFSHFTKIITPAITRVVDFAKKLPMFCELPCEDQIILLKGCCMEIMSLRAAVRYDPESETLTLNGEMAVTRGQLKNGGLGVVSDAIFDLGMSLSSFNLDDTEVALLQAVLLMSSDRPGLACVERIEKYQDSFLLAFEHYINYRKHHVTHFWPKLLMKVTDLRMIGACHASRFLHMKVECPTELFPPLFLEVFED
# In short: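 HepG2 transiently transfected with a multi-species panel including a human TRb–Gal4 chimera driving Gal4-UAS reporters; medium contained 3 nM 6-alpha-fluorotestosterone and 1.5 nM norgestrel. 24 h dosing; RT-PCR/capillary electrophoresis readout; positive-direction fit vs DMSO.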
# [7] = target: Thyroid hormone receptor alpha (Rattus norvegicus) + Thyroid hormone receptor beta (Rattus norvegicus) (UniProt P18113+P63059); assay: TOX21_TR_LUC_GH3_Agonist_Followup: Tox21 GH3 Thyroid Hormone Receptor Agonism Luciferase Follow-Up Assay (AID 2283939)
# Thyroid hormone receptor alpha (Rattus norvegicus) + Thyroid hormone receptor beta (Rattus norvegicus), sequence (P63059 whole entry, looked up): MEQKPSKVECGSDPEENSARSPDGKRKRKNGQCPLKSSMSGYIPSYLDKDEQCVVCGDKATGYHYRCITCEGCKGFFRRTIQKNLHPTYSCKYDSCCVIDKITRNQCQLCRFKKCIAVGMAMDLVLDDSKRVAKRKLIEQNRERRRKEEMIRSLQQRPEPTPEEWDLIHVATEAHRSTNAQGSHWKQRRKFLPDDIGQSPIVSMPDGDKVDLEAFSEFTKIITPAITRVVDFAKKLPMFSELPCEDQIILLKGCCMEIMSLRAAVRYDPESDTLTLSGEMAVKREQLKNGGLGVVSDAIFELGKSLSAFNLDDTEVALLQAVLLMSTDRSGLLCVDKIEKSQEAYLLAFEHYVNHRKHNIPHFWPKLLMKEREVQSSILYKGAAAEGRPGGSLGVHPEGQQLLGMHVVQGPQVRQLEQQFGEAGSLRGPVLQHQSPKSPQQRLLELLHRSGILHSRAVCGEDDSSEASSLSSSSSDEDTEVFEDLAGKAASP
# Thyroid hormone receptor alpha (Rattus norvegicus) + Thyroid hormone receptor beta (Rattus norvegicus), sequence (P18113 whole entry, looked up): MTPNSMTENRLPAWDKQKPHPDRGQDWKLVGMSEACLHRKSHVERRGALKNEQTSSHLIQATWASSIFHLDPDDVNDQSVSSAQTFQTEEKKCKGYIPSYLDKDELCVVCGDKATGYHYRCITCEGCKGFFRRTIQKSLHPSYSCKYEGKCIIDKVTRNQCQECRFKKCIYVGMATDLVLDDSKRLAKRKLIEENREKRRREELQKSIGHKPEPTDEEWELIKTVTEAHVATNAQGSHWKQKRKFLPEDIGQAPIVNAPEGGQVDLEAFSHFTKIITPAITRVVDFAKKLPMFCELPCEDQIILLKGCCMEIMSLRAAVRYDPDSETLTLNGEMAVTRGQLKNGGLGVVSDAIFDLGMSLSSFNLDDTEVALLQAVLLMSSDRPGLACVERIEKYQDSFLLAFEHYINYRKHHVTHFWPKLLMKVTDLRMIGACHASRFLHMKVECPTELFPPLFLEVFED
# In short: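 Agonist-mode confirmatory run: 15 concentrations (5 nM to 92 uM final) on GH3 rat pituitary cells, 24 h at 37C/5% CO2, T3 as positive control. Luminescence read with ONE-Glo after 30 min.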
compound,measurement,setting,value
CC(C)=CC1C(C(=O)OCN2C(=O)C3=C(CCCC3)C2=O)C1(C)C (stereo unspecified),AC50,[1],32.9 µM (active)
same,AC50,[2],35.4 µM (active)
Nc1c(Cl)cc([N+](=O)[O-])cc1Cl,outcome,[3],inactive
same,AC50,[4],43.6 µM (active) and 22.8 µM (active)
same,AC50,[5],27.1 µM (active)
same,AC50,[6],27.6 µM (active) and 82.2 µM (active)
same,outcome,[1],inactive
same,outcome,[2],inactive
C[N+]1(C)CCCCC1,outcome,[7],inactive
CSc1nc(NC(C)C)nc(NC(C)C)n1,outcome,[1],inactive
same,outcome,[2],inactive
CCC(CC)Nc1c([N+](=O)[O-])cc(C)c(C)c1[N+](=O)[O-],outcome,[4],inactive
same,outcome,[5],inactive
same,outcome,[6],inactive
same,outcome,[1],inactive
same,outcome,[2],inactive
O=[N+]([O-])c1cc(C(F)(F)F)c(Cl)c([N+](=O)[O-])c1Nc1ncc(C(F)(F)F)cc1Cl,AC50,[1],6.41 µM (active)
same,AC50,[2],19.6 µM (active)
CCCCSP(=O)(SCCCC)SCCCC,outcome,[1],inactive
same,outcome,[2],inactive
Cc1cc(C2CC2)nc(Nc2ccccc2)n1,AC50,[1],44 µM (active)
same,outcome,[2],inactive
CON=C(C(=O)OC)c1ccccc1CON=C(C)c1cccc(C(F)(F)F)c1,AC50,[1],2.05 µM (active)
same,outcome,[2],inactive
CC1(C(=O)Nc2ccc(O)c(Cl)c2Cl)CCCCC1,outcome,[1],inactive
same,outcome,[2],inactive
COc1ccc(C(=CC(=O)N2CCOCC2)c2ccc(Cl)cc2)cc1OC,outcome,[3],inactive
same,outcome,[4],inactive
same,outcome,[5],inactive
same,outcome,[6],inactive
N#CSCSC#N,AC50,[1],18.3 µM (active)
same,AC50,[2],41.4 µM (active)
CCCCOC(=O)[C@@H](C)Oc1ccc(Oc2ccc(C#N)cc2F)cc1,outcome,[1],inactive
same,outcome,[2],inactive
COP(=O)(OC)OC(Br)C(Cl)(Cl)Br (stereo unspecified),outcome,[1],inactive
same,outcome,[2],inactive
